Screens from PubChem BioAssay.
The list is not random: actives were taken first. Their share in the collection is about 11%.
NPSR antag = qHTS Assay for Antagonists of the Neuropeptide S Receptor: cAMP Signal Transduction; 220,000 compounds, 1% hits; Potency, µM (doses to about 38.3 µM), for inactives: at the highest dose activity change, negative = inhibition, actives largely listed as inhibitors; Q6W5P4; CHO-NPSR cells, cAMP TR-FRET, antagonist mode; further: potency means the concentration at half of the fitted maximal effect; nearly all actives have a fitted effect of over 50% in size
Target sequence (Q6W5P4 whole entry, looked up): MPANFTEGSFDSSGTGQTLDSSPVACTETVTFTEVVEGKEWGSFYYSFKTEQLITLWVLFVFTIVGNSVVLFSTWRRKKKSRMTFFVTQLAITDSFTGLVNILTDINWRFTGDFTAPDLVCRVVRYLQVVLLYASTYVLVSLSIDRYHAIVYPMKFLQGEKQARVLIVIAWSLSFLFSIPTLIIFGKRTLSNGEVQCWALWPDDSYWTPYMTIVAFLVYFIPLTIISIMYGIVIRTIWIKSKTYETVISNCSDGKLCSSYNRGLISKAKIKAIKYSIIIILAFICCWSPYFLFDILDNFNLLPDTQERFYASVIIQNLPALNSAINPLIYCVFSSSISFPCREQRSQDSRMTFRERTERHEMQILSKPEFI
PNC inhibitor = High Content Assay for Compounds that inhibit the Assembly of the Perinucleolar Compartment; activity change (PNC), negative = inhibition, % at 10 µM; 140,000 compounds, 3.1% hits; PC3M PTB-GFP, PNC prevalence imaging, 16 h; active compounds read low;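 active means readout at or below -70, meaning at least 70% loss of cells showing the perinucleolar compartment, a nuclear body marking cancer cells; inconclusive means readout between -30 and a set limit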;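 further: plate controls were DMSO wells for no effect and camptothecin positive control wells for full effect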
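PC3M cells stably expressing PTB-GFP, 750–1000 cells/well, treated 16 h at 37 °C with compound (23 nl of library stock), in duplicate. After paraformaldehyde fixation and Hoechst stain, imaged at 20x; PNC prevalence scored by image analysis.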
ALDH1A1 block = qHTS Assay for Inhibitors of Aldehyde Dehydrogenase 1 (ALDH1A1); Aldehyde dehydrogenase 1A1 (Homo sapiens), P00352; Potency, µM (series often up to 75.3 µM), for the others: at the top dose activity, negative = inhibition, actives largely listed as inhibitors; Purified ALDH1A1, NADH fluorescence, propionaldehyde substrate; 220,000 compounds, 7.3% hits; active means well fitted inhibition curve with a large enough effect, not every such curve was filed as active; inconclusive means small, poorly fitted or top-dose-only effect, or another doubt; inactive means no such curve, though single readings can be large or run the other way;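 further: potency means the concentration at half of the fitted maximal effect; plate controls were no enzyme wells and a reference inhibitor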
IMPase inh = qHTS Assay for Identifying the Cell-Membrane Permeable IMPase Inhibitors | Inositol monophosphatase 1 (Rattus norvegicus), P97697 | CHO-M1 cells, IP1 accumulation, HTRF TR-FRET ratio | inhibition (IP1 accumulation), % at 46.1 µM | 120,000 tested, under 10 active; active means well fitted curve in the direction sought with a large enough effect in the signal ratio, not every such curve was filed as active; inconclusive means small, poorly fitted or top-dose-only effect, or a change in a side signal; inactive means no such curve, though single readings can be large or run the other way; the % refers to the signal ratio;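 further: cells stimulated with carbachol in lithium chloride buffer; plate controls were DMSO basal wells for no effect and reference inhibitor wells for full effect; higher means more IMPase inhibition seen as more IP1 and lower FRET ratio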
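CHO-M1 cells (CHO stably expressing M1 receptor), compound up to 46 uM final, stimulated with carbachol (50 uM as added) in buffer with 50mM LiCl, pH 7.4, 30 min at 37C. Cytosolic IP1 read by TR-FRET; AC50 from Hill fits.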
HPGD inh = qHTS Assay for Inhibitors of HPGD (15-Hydroxyprostaglandin Dehydrogenase). Potency, µM, without a hit: at the highest dose activity change, negative = inhibition, hits mostly inhibitors. 15-hydroxyprostaglandin dehydrogenase [NAD(+)] (Homo sapiens), P15428. 150,000 compounds, 4.3% hits. purified HPGD, NADH fluorescence kinetic, PGE2 substrate. AID 894, 2007; active means well fitted inhibition curve with a large enough effect, not every such curve was filed as active; inconclusive means small, poorly fitted or top-dose-only effect, or another doubt; inactive means no such curve, though single readings can be large or run the other way; further: potency means the concentration at half of the fitted maximal effect
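20 nM HPGD preincubated 15 min at room temperature with compound in 50 mM Tris-HCl pH 8, 0.01% Tween 20. Started with 1 mM NAD+ and 30 uM prostaglandin E2; NADH fluorescence (360/450 nm) read 5 times over 30-s intervals, last minus first.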
IMPase Li cell = qHTS Assay for Identifying the Cell-Membrane Permeable IMPase Inhibitors: Potentiation with Lithium. CHO-M1 cells, IP1 TR-FRET (IP-One), carbachol + lithium. Potency, µM (series often up to 59.4 µM), without a hit: at the top dose activity, negative = IMPase inhibition, most hits filed as inhibitors. 210,000 compounds, 0.35% hits;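 further: IP1 builds up when IMPase is blocked and the TR-FRET signal falls; potency means the concentration at half of the fitted maximal effect; plate controls were basal vehicle for no effect and high inhibitor control for full effect; nearly all actives have a fitted effect of over 50% in size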
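Readout is a homogeneous TR-FRET IP1 immunoassay (Ex 320, Em 665 and 620), where raised cytosolic IP1 lowers signal. Cells were CHO-M1 treated 30 min at 37C with test compounds plus a little lithium; AC50 values came from Hill-equation fitting.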
* = called active by the depositor; ? = inconclusive; . = no result given; [ ] = another dose, or the depositor's remark. Unless noted, the call rests on the fitted dose curve; in most records, active means well fitted curve in the direction sought with a large enough effect; inconclusive means small, poorly fitted or top-dose-only effect, or another doubt; inactive means no such curve, though single readings can be large; an effect the other way counts as inactive or inconclusive. Unless noted, on the % scale 0 is the no-effect control and ±100 the full control effect.

SMILES	NPSR antag	PNC inhibitor	ALDH1A1 block	IMPase inh	HPGD inh	IMPase Li cell
N#CC(c1ccc(Cl)nn1)c1ccccc1Cl (configuration not stated)	-9%[46.1 µM]	8	4µM*	5	-12%	2%[38.3 µM]
Cn1c(CO)cnc1SCC(=O)c1ccc(Cl)cc1	8%	.	22µM*	.	.	-4%
Cn1nnnc1SCC(=O)c1ccc2c(c1)OCCO2	-15%	.	?	.	.	5%
Cc1ccc(SCC(=O)NCCN2C(=O)CSC2=O)c(C)c1	8%[46.1 µM]	-100*	-1%	-3	-5%	-1%
Cc1ccc(-c2c[n+](CC(=O)c3cccs3)c3n2CCC3)cc1	27%	.	.	.	.	.
COc1ccc(NC(=O)NC2(C(=O)N3CCCCCC3)CCCCC2)cc1	1%[46.1 µM]	-26	2%	-11	-11%	6%[38.3 µM]
O=C(O)c1ncsc1-c1ccccc1	0%	.	.	.	.	.
CCN(CC)S(=O)(=O)c1ccc(Cl)c(NC(=O)c2ccc(C#N)cc2)c1	-19%	-97*	?	.	2%	3%
Cc1csc2nc(CSc3nncn3-c3ccccc3)c(Br)n12	-9%[46.1 µM]	-13	-13%	14	4%	34%[38.3 µM]
CN(c1cccc(NS(=O)(=O)c2cccs2)c1)S(C)(=O)=O	-9%[46.1 µM]	14	20µM*	-3	-8%	8%[38.3 µM]
O=C(Nc1nc(-c2ccc([N+](=O)[O-])cc2)cs1)c1c(F)cccc1F	-24%	.	4%	.	.	0%
Cc1ccc(-c2nnc3n2CCCCC3)cc1	-3%[46.1 µM]	-24	-10%	-8	5µM*	-1%[38.3 µM]
O=C1OC2(CCCCC2)OC(=O)C1=CNc1nccs1	10%[46.1 µM]	48	?	-1	1%	9%[38.3 µM]
CCCSc1nc2c(c(=O)[nH]c(=O)n2C)n1Cc1ccc(C)cc1	-8%[7.67 µM]	?	4%	0	-7%	-4%[38.3 µM]
CC[n+]1c(/C=C/C=C/N(C(C)=O)c2ccccc2)sc2cc(OC)ccc21	-35%	?	?	.	-8%	45%
OC1CCN(c2c3c(nc4cc(-c5ccc(F)cc5)nn24)CCC3)CC1	-21%[46.1 µM]	14	6%	1	-19%	4%[38.3 µM]
COc1ccc(/C=N/NC(=O)C(=O)N2CCCC2)cc1OC	15%	-4	2%	.	32µM*	-6%
CCOc1ccc(S(=O)(=O)NCc2ccccn2)cc1	12%[46.1 µM]	-111*	?	-5	-15%	20%[38.3 µM]
O=C(CCc1ccccc1)NCC1OCCc2ccccc21 (configuration not stated)	0%	.	0%	.	.	4%
CCCCN=C1NN=C(c2ccc3c(c2)OCCO3)CS1	-14%	.	10µM*	.	.	4%
Cc1ccc(CCNC(=O)C2CCN(C(=O)c3sccc3-n3cccc3)CC2)cc1	-26%[46.1 µM]	16	1µM*	-5	-3%	25%[38.3 µM]
CCCOc1ccc(C(CC(=O)O)NC(=O)CC(c2ccccc2)c2ccccc2)cc1 (configuration not stated)	-18%	.	7%	.	.	0%
C=CCOC(=O)/C(=C\c1ccccc1)NC(=O)c1ccco1	3%	-16	1%	.	-10%	2%
O=c1[nH]n(-c2ccc(Cl)cc2)c2ncccc12	-14%[46.1 µM]	3	2%	2	11µM*	-3%[38.3 µM]
Cc1cc(F)ccc1NCC(=O)Nc1ccccc1Br	-28%[46.1 µM]	3	28µM*	-1	.	.
COc1ccc(N=C2C(=Nc3ccc(OC)cc3)N(c3ccc(OC)cc3)C(=S)N2C(=O)c2ccc(OC)cc2)cc1	2%[46.1 µM]	12	?	26[0.0738 µM]	-10%	-2%
O=C(CSc1nc2ccccc2c(=O)[nH]1)N1CCOCC1	-7%[46.1 µM]	18	8%	9	-11%	25%[38.3 µM]
CCCCCCN1C=CC(=C2C(=O)c3ccccc3C2=O)C=C1	7%	.	3%	.	.	-1%
